TDP1 inh: blocks human tyrosyl-DNA phosphodiesterase 1; Q9NUW8; recombinant TDP1, AlphaScreen DNA substrate cleavage; Potency, µM (highest dose often 130 µM), without a hit: top-dose activity change, negative = inhibition, usual class: inhibitors; hit rate 0.28% among 350,000; note: nearly all actives have a fitted effect of over 40% in size
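AlphaScreen read-out: signal falls as enzyme removes the 3' tyrosine-FITC from a 5'-biotinylated DNA oligo (15 nM, 5 min, RT). Enzyme was E. coli-made recombinant Tdp1 at 1 nM, exposed to compound for 15 min beforehand; beads 10 ug/ml, 10 min.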
VDR inhibitor: vitamin D3 receptor (human) inhibition; P11473; VDR-SRC2-3 peptide fluorescence polarization, 2 h; hit rate 0.93% among 400,000; Potency, µM, inactives show max response, negative = inhibition, usual class: inhibitors
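Reagent solutions, kept cold and dark, are dispensed first; compounds are then pinned in at 23 nl, plates briefly spun, and incubated 2 h at ambient temperature. Inhibition of VDR–SRC2-3 peptide binding is read by fluorescence polarization.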
PLK1 PBD inh: inhibitors of human PLK1 polo-box domain binding. Plk1 PBD binding of FITC phosphopeptide, fluorescence polarization. Potency, µM, without a hit: max response, negative = inhibition, hits mostly inhibitors. hit rate 2.8% among 360,000. P53350; note: series mostly up to about 57 µM; nearly all actives have a fitted effect of over 65% in size
TDP1 cell CPT: growth inhibition of DT40 Tdp1-/-;hTDP1 cells with camptothecin (screen for TDP1 inhibitors); chicken DT40 Tdp1-/-;hTDP1 cells + 20 nM CPT, ATP luminescence, 48 h; Potency, µM (highest dose often 46.2 µM), for inactives: at the top dose activity change, negative = growth inhibition, hits mostly inhibitors; hit rate 12% among 420,000; AID 686979; note: nearly all actives have a fitted effect of over 55% in size
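Chicken DT40 Tdp1-/- cells complemented with human TDP1, 400 cells/well, exposed to compounds plus 20 nM camptothecin for at least 48 h at 37 C; viability read as ATP content by CellTiter-Glo luminescence.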
KAT2A inh: blocks human GCN5L2 histone acetyltransferase; GCN5L2 HAT assay, ThioGlo1 CoA-SH fluorescence; Potency, µM (doses to about 58.9 µM), for the others: at the highest dose activity change, negative = inhibition, usual class: inhibitors; hit rate 0.21% among 390,000; AID 504327
Target sequence (Q92830 whole entry, looked up): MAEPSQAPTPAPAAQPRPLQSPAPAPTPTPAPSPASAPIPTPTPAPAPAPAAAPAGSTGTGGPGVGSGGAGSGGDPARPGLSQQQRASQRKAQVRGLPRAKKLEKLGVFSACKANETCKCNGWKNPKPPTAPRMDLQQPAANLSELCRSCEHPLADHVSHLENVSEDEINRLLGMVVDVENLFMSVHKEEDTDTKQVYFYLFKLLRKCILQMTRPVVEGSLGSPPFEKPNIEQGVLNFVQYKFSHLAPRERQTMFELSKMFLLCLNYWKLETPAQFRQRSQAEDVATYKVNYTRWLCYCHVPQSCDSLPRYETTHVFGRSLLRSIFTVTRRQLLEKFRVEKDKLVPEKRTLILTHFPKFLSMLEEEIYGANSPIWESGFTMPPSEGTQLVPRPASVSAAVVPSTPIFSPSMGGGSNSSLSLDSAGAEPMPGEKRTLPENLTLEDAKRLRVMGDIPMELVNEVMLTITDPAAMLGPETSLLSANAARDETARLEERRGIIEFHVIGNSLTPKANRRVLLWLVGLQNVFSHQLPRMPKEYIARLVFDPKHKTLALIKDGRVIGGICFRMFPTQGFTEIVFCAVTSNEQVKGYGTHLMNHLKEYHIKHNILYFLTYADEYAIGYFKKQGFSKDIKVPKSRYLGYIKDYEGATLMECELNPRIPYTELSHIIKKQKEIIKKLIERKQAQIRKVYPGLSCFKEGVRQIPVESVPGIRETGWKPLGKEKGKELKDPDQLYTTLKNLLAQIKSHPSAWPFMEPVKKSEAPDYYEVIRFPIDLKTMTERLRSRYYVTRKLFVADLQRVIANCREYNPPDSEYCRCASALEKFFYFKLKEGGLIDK
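Preincubate 20nM GCN5L2 with compound 15 min, RT → add 50uM ThioGlo1 + 75uM H3(1-25) + 70uM acetyl-CoA → read fluorescence 0 and 20 min. Primary qHTS; fluorescent artifacts likely.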
DT40 TDP1 no CPT: qHTS for Inhibitors of human tyrosyl-DNA phosphodiesterase 1 (TDP1): qHTS in cells in absence of CPT; hit rate 15% among 420,000; Potency, µM (top dose mostly 46.2 µM), without a hit: at the highest dose activity change, negative = growth inhibition, usual class: inhibitors; DT40 Tdp1-/- hTDP1 cells, no CPT, ATP luminescence, 48 h; AID 686978, 2013; note: nearly all actives have a fitted effect of over 55% in size
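DT40 Tdp1-/-;hTDP1 cells, no CPT (DMSO vehicle only), 400 cells/well; compounds pin-transferred; ≥48 hr, 37 °C; CellTiter-Glo 30 min RT dark, luminescence read.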
Numbers without * were called inactive; [ ] = dose if it differs, or a comment. Hits are enriched below; roughly 18% of the tested compounds scored in any of these assays. Calls come from the whole dose curve; as a rule, active = well fitted curve in the direction sought with a large enough effect; inconclusive = small, poorly fitted or top-dose-only effect, or another doubt; inactive = no such curve, though single readings can be large; an effect the other way counts as inactive or inconclusive. % is set by controls: 0 for no effect and ±100 for the full control effect; potency is the fitted concentration of half-maximal effect.

What do the screens show for `Cc1ccc(NC(=O)c2ccncc2)cc1S(=O)(=O)N(C)C`?
TDP1 inh: -1%; VDR inhibitor: -5%; PLK1 PBD inh: 4%; TDP1 cell CPT: 1%; KAT2A inh: -8%; DT40 TDP1 no CPT: -17%

Results for CCCCCCN1C[C@@H](n2cc(C3CC3)nn2)[C@H](O)C[C@@H]1c1ccc(Cl)cc1 ?
PLK1 PBD inh: 6%; TDP1 cell CPT: inconclusive; DT40 TDP1 no CPT: inconclusive

What do the screens show for `O=C(c1ccc(S(=O)(=O)N2CCc3ccccc3C2)cc1)N1CCCCC1`?
TDP1 inh: -5%; VDR inhibitor: 3%; PLK1 PBD inh: 0%; TDP1 cell CPT: inconclusive; KAT2A inh: -5%; DT40 TDP1 no CPT: 26µM*

Results for CC1Cc2nc(SCC(=O)Nc3ccc4c(c3)OCO4)n(Cc3ccccc3)c(=O)c2S1 (stereo not given) ?
TDP1 inh: 10%; VDR inhibitor: 8%; PLK1 PBD inh: -6%; TDP1 cell CPT: 16µM*; KAT2A inh: -25%; DT40 TDP1 no CPT: inconclusive

Results for Cc1ccc(OCC(=O)N2N=C(c3ccc(Cl)cc3)CC2c2ccco2)c([N+](=O)[O-])n1 (stereo not given) ?
TDP1 inh: 9%; VDR inhibitor: -17%; PLK1 PBD inh: -10%; TDP1 cell CPT: inconclusive; KAT2A inh: -7%; DT40 TDP1 no CPT: inconclusive

What do the screens show for `Cc1ccc(NC(=O)c2cc(C)nc3c2c(C)nn3-c2cccc(Cl)c2C)c(C)c1`?
TDP1 inh: 1%; VDR inhibitor: -2%; TDP1 cell CPT: inconclusive; KAT2A inh: 13%; DT40 TDP1 no CPT: inconclusive

What do the screens show for `S=C(Nc1ccccc1)Nc1ccc(OCc2ccc(Cl)cc2Cl)cc1`?
TDP1 inh: 6%; VDR inhibitor: -24%; PLK1 PBD inh: -19%; TDP1 cell CPT: 18µM*; KAT2A inh: -1%; DT40 TDP1 no CPT: inconclusive

What do the screens show for `COc1cc(OC)nc(Oc2ccccc2C(=O)Oc2ccc(F)cc2Cl)n1`?
TDP1 inh: -9%; VDR inhibitor: -4%; PLK1 PBD inh: -5%; TDP1 cell CPT: inconclusive; KAT2A inh: -10%; DT40 TDP1 no CPT: -29%

How did Cc1ccc(OCc2nc(-c3ccccn3)n[nH]2)cc1 do in these assays?
TDP1 inh: 9%; VDR inhibitor: 1%; PLK1 PBD inh: -2%; TDP1 cell CPT: 3.3µM*; KAT2A inh: 2%; DT40 TDP1 no CPT: 4.6µM*

What do the screens show for `Cc1ccccc1Cn1c(=O)n(CCCCC(=O)NCc2ccccc2Cl)c(=O)c2ccccc21`?
TDP1 inh: 1%; VDR inhibitor: -6%; TDP1 cell CPT: -11%; KAT2A inh: -4%; DT40 TDP1 no CPT: inconclusive

What do the screens show for `O=C(CCN1Cc2ccccc2C1)c1ccc2c(c1)OCCO2`?
TDP1 inh: 2%; VDR inhibitor: -89%; PLK1 PBD inh: 24µM*; TDP1 cell CPT: 3.7µM*; KAT2A inh: -2%; DT40 TDP1 no CPT: 5.2µM*

What do the screens show for `CCc1cc[n+](C(C(=S)Nc2cccc(C)c2)=C([O-])c2ccc(C)c([N+](=O)[O-])c2)cc1`?
VDR inhibitor: 20%; PLK1 PBD inh: -2%; TDP1 cell CPT: 16µM*

How did COc1c(F)c(F)c(C(=O)Nc2ccc(NC(=O)Cc3ccccc3)cc2)c(F)c1F do in these assays?
TDP1 inh: -3%; VDR inhibitor: 0%; PLK1 PBD inh: -1%; TDP1 cell CPT: 2%; KAT2A inh: -6%; DT40 TDP1 no CPT: 7%

What do the screens show for `O=[N+]([O-])c1cc(-c2nnc(-c3ccccc3)o2)ccc1Oc1ccc(Cl)cc1`?
TDP1 inh: -2%; VDR inhibitor: 3%; PLK1 PBD inh: -1%; TDP1 cell CPT: -21%; KAT2A inh: 36%; DT40 TDP1 no CPT: -28%

What do the screens show for `O=S(=O)(O)CCCS(=O)(=O)O`?
VDR inhibitor: -2%; TDP1 cell CPT: 3%; KAT2A inh: -7%; DT40 TDP1 no CPT: -4%

Results for CCCCNC(=O)C1CC(=O)N(CCc2ccc(C)cc2)C1 (stereo not given) ?
VDR inhibitor: -3%; PLK1 PBD inh: -7%; TDP1 cell CPT: 24%; KAT2A inh: -4%; DT40 TDP1 no CPT: 1%

Results for CC(/C=C1\SC(=S)N(NS(=O)(=O)c2ccc(C)cc2)C1=O)=C\c1ccccc1 ?
VDR inhibitor: inconclusive; PLK1 PBD inh: 19µM*; TDP1 cell CPT: 8%; KAT2A inh: inconclusive; DT40 TDP1 no CPT: 5%

How did COc1cccc(C(=O)N2CCc3cc(OC)c(OC)cc3C2COc2ccc3c(C)cc(=O)oc3c2)c1 (stereo not given) do in these assays?
TDP1 inh: 6%; VDR inhibitor: -6%; TDP1 cell CPT: inconclusive; KAT2A inh: -7%; DT40 TDP1 no CPT: 10µM*

What do the screens show for `CC1=Nc2cc(C(=O)O)ccc2Sc2ccc(Br)cc21`?
TDP1 inh: 3%; VDR inhibitor: -2%; PLK1 PBD inh: inconclusive; TDP1 cell CPT: -3%; KAT2A inh: -23%; DT40 TDP1 no CPT: -18%

Results for O=c1c(-c2cc(F)cc(F)c2)nc2cnc(N3CCOCC3)nc2n1Cc1cccs1 ?
VDR inhibitor: -2%; TDP1 cell CPT: 9%; KAT2A inh: -1%; DT40 TDP1 no CPT: 2%

How did Cc1sc2nc[nH]c(=O)c2c1-c1ccc(F)cc1 do in these assays?
TDP1 inh: 3%; VDR inhibitor: -13%; PLK1 PBD inh: -15%; TDP1 cell CPT: -4%; KAT2A inh: inconclusive; DT40 TDP1 no CPT: -40%

Results for COc1ccc(Br)cc1C(=O)Nc1cccc(-c2nnc(-c3ccco3)o2)c1 ?
VDR inhibitor: 3%; PLK1 PBD inh: -13%; TDP1 cell CPT: 23µM*; DT40 TDP1 no CPT: inconclusive

What do the screens show for `CC1(C)OC(=O)C2=C(C[C@@H](CCOCc3ccccc3)O[C@@H]2c2ccc(F)cc2)O1`?
PLK1 PBD inh: -3%; TDP1 cell CPT: inconclusive; DT40 TDP1 no CPT: inconclusive

What do the screens show for `CC(C)N1CCc2[nH]c(=S)[nH]c(=O)c2C1`?
TDP1 inh: 2%; VDR inhibitor: -9%; PLK1 PBD inh: -4%; TDP1 cell CPT: inconclusive; KAT2A inh: -10%; DT40 TDP1 no CPT: 16µM*

How did Cc1onc(-c2ccccc2)c1C(=O)c1c[nH]c(C(=O)NCCCN2CCOCC2)c1 do in these assays?
TDP1 inh: 3%; VDR inhibitor: 5%; PLK1 PBD inh: -15%; TDP1 cell CPT: 12%; KAT2A inh: -4%; DT40 TDP1 no CPT: -29%

Results for CSCC[C@H](NC(=O)[C@H](CC(C)C)NC(=O)CNC(=O)[C@@H]1CCCN1C(=O)[C@H](Cc1ccccc1)NC(=O)[C@H](Cc1ccccc1)NC(=O)[C@H](CC(=O)O)NC(=O)[C@H](Cc1cnc[nH]1)NC(=O)[C@H](CCSC)NC(=O)[C@@H](N)CC(=O)O)C(N)=O ?
TDP1 inh: 11%; VDR inhibitor: 4%; KAT2A inh: 3%

How did O=C1CSC(c2cccc(F)c2)N1c1ccccc1 (stereo not given) do in these assays?
VDR inhibitor: -14%; PLK1 PBD inh: 2%; TDP1 cell CPT: -7%; KAT2A inh: -6%; DT40 TDP1 no CPT: inconclusive

Bioassay records deposited in PubChem BioAssay by National Center for Advancing Translational Sciences (NCATS).
